Assay outcomes: PubChem BioAssay, National Center for Advancing Translational Sciences (NCATS)
Prx2 Sm inh – Schistosoma Mansoni Peroxiredoxins (Prx2). AID 448, 2006. Potency, µM. S. mansoni Prx2 activity coupled to TGR/GSH (TGR is thioredoxin glutathione reductase), NADPH fluorescence loss, qHTS. Schistosoma mansoni peroxiredoxin 2 (Prx2). 65,000 compounds, 0.07% hits
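qHTS, coupled TGR/Prx2 format; 15 min compound preincubation at RT; reaction started with H2O2 (2.5 mM aliquot); kinetic NADPH fluorescence decrease, ex 365/em 450 nm.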
AmpC inh det – Promiscuous and Specific Inhibitors of AmpC Beta-Lactamase (assay with detergent) | purified AmpC, nitrocefin hydrolysis with detergent | Potency, µM (series often up to 28.7 µM), for the others: top-dose activity change, negative = inhibition | 71,000 compounds, 0.09% hits | AID 584, 2007; active = well fitted curve in the direction sought with a large enough effect; inconclusive = small, poorly fitted or top-dose-only effect; note: % is set by controls: 0 for no effect and ±100 for the full control effect
Target sequence (P00811 whole entry, looked up): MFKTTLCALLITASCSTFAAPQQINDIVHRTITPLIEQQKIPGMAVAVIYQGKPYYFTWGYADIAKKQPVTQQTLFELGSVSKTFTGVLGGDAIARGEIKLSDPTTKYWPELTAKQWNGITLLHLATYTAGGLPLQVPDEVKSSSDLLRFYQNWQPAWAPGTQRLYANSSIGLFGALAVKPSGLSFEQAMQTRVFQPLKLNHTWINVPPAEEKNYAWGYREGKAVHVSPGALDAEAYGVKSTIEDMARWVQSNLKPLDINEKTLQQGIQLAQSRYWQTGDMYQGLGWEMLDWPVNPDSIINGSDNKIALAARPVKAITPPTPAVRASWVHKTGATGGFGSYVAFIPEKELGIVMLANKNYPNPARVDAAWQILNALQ
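E. coli AmpC (5.3 nM) in 20 mM phosphate pH 7.0 with 0.01% Triton X-100, preincubated 15 min RT with compound; nitrocefin (2 uL of 800 uM stock) hydrolysis followed by 480 nm absorbance every 20 s over 4 min.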
AmpC nodet inh – Promiscuous and Specific Inhibitors of AmpC Beta-Lactamase (assay without detergent); P00811; AmpC nitrocefin hydrolysis, absorbance 480 nm, no detergent; Potency, µM (top dose mostly 28.7 µM), without a hit: at the highest dose activity change, negative = inhibition; 71,000 compounds, 1.8% hits; AID 585, 2007; note: % of control where 0% means no effect
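Enzyme, pH 7.0 phosphate. Compound titrations were pre-incubated with AmpC for 15 min at room temperature before nitrocefin (stock 800 uM) addition; product formation was recorded at 480 nm every 20 s for 4 min.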
Anthrax LT inh – qHTS Assay for Anthrax Lethal Toxin Internalization | Cells, anthrax lethal toxin internalization, FRET ratio (460/530) | Potency, µM (top dose mostly 40 µM), without a hit: top-dose activity change, negative = inhibition, usual class: inhibitors | 70,000 compounds, 0.67% hits | AID 912, 2007; note: % is set by controls: 0 for no effect and ±100 for the full control effect; nearly all actives have a fitted effect of over 50% in size
Starred values were filed as active, the others as inactive; ? = inconclusive; / = no result given; [ ] = another dose, or the depositor's remark. In the library only some 2.4% were active in any assay of this set; here they are far more common. Unless noted, calls come from the whole dose curve. Potency is the fitted concentration of half-maximal effect.

SMILES	Prx2 Sm inh	AmpC inh det	AmpC nodet inh	Anthrax LT inh
CCOc1ccc(N(CC(=O)N2CCCC2)S(=O)(=O)c2c(C)noc2C)cc1	>57	9%	4µM*[single pt active]	-12%
N[C@H](CCl)C(=O)O	>57	-1%	-3%	0%
Cc1ccc2c(CC(=O)Nc3sccc3C(N)=O)coc2c1	>57	-2%	13µM*[single pt active]	-12%
O=C(C1CC(c2ccc(F)cc2)=NO1)N1CCCCC1 (configuration not stated)	>57	-4%	1%	6%
O=C(CSCc1ccc(Cl)cc1)c1ccco1	>57	17%	10µM*[single pt active]	-20%
CC1=C(C(=O)NC2CCCCC2C)C2(CCC(C)CC2)OC1=O (configuration not stated)	>57	2%	24%	-17%
COc1ncc2nc(-c3ccc(F)cc3)c(=O)n(CCC#N)c2n1	>57	0%	-5%	-5%
CC(C)c1cc(C(=O)Nc2cc(Cl)ccc2O)no1	>57	1%	-25%	?
Cc1ccc2c(c1)-c1c(cnn1CC(=O)Nc1ccccc1N1CCN(C)CC1)CO2	>57	8%	117%	5µM*
C/C=C(/C)C#N	/	26%	-9%	?
COc1ccc(-c2noc(-c3ccc(Br)o3)n2)cc1OC	>57	-2%	9%	?
CC1CCCCC1NC(=O)CC1Oc2ccccc2NC1=O (configuration not stated)	>57	15%	4µM*[single pt active]	-8%
CCC(NC(=O)OC(C)(C)C)C(=O)Oc1ccc2c3c(c(=O)oc2c1)CCC3 (configuration not stated)	55*	-2%	44%	/
C[C@@H]1Nc2ccc(Cl)cc2S(=O)(=O)N1	>57	-1%	-2%	-3%
COc1cc2c(cc1OC)-c1nnc(-c3cccs3)n1C(C)(C)C2	>57	10%	4µM*[single pt active]	-7%
CC(=O)Oc1ccc(C(c2ccc(OC(C)=O)cc2)c2ccccn2)cc1	>57	12%	57%	0.16µM*
Nc1[nH]c(=S)[nH]c(=O)c1N=Nc1c(Br)cc(S(N)(=O)=O)cc1Br	>57	-1%[5.75 µM]	-5%[5.75 µM]	-10%[8 µM]
C[C@@H]1CC2(OC3C[C@@]4(C)C5=CC[C@H]6C(C)(C)C(O[C@@H]7OC[C@@H](O)[C@H](O)[C@H]7O)CC[C@@]67C[C@@]57CC[C@]4(C)C31)OC(O)C1(C)OC21 (some centres not stated)	/	8%	100%	-9%
CN(CC(CC(=O)Nc1nncs1)c1ccccc1)S(=O)(=O)c1ccccc1 (configuration not stated)	>57	9%	4µM*[single pt active]	5%
CN(C)c1ccc(/C=C2/C(=O)Nc3ccccc32)cc1	>57	0%	19%	13µM*
Cc1ccccc1-c1nc(CS(=O)(=O)CC(=O)NCCN2CCOCC2)c(C)o1	>57	6%	54%	-12%
Cc1ccc(NC(=O)CC2Oc3ccc(C)cc3NC2=O)cc1 (configuration not stated)	>57	10%	-15%	-6%
CN(C)c1ccc(/C=N\NC(=O)c2cnc3ccccc3c2)cc1	>57	-3%[5.75 µM]	3%[5.75 µM]	-18%[8 µM]
Cc1ccc(S(=O)(=O)Oc2ccc(N=Nc3ccc(-c4ccc(N=Nc5c(O)ccc6cc(S(=O)(=O)O)cc(S(=O)(=O)O)c56)c(C)c4)cc3C)cc2)cc1	/	-6%	0.32µM*	16µM*
O=c1[nH]c2cc3c(cc2cc1C(c1nnnn1C1CCCC1)N1CCCc2ccccc21)OCCO3 (configuration not stated)	>57	-3%	-3%	7.9µM*
SMILES	Prx2 Sm inh	AmpC inh det	AmpC nodet inh	Anthrax LT inh
CCN1CCN(c2ncc(C(=O)Nc3ccccc3C(=O)OC)c3ccccc23)CC1	>57	-1%	132%	10µM*
CCOC(=O)c1cnc2c(C(F)(F)F)cccc2c1N1CCOCC1	>57	-7%	33%	-9%
COc1ccc(CCNc2nc(N3CCCCC3)nc(N3CCCCC3)n2)cc1OC	>57	-7%	92%	6.3µM*
Cc1cc(N2CCN(C)CC2)nc2ccc(NC(=O)c3ccc(Br)o3)cc12	>57	-4%	89%	13µM*
Cc1cc(C(C)(C)C)c(O)c(C(C)(C)C)c1	/	12%	4%	/
Cn1c(C(=O)NCCN2CCc3ccccc3C2)cc2c(=O)n(C)c3ccccc3c21	>57	7%	102%	7.9µM*
CCN(CC)CCCNC(=O)c1cc2c(=O)n(C)c3ccccc3c2n1C	/	9%	?	10µM*
